Measurements as given in PubChem BioAssay.
Active and inactive are the calls of the source.

Columns and labels:
[1] = E. coli DRC41 culture turbidity changes, primary screen, E. coli filamentation inducer project, strain DRC41, OD650, 48 h (AID 1152);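 also: E. coli MC1000 strain DRC41 lacking acrAB efflux pump and sulA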; details: E. coli DRC41 (acrAB sulA), higher = more signal, called active from +8 up or from −8 down
[2] = small-molecule binders of probe aLefty1, primary screen, biochemical, small-molecule microarray, 635/667 nm fluorescence (AID 1153); details: higher = more signal;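 also: score merges spot fluorescence with signal-to-noise ratio from the scanned slide images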
[3] = PSAC antagonists in infected red cells, primary screen, cell-based, P. falciparum Indochina, OD700, 1 h (AID 1154); details: P. falciparum Indochina infected RBC osmotic lysis, higher = more signal, called active from +8 up or from −8 down
[4] = PSAC antagonists in infected red cells, primary screen, cell-based, P. falciparum Indochina, OD700, 2 h (AID 1155);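 also: lysis reports solute entry through the parasite surface anion channel PSAC; channel blockers reduce lysis of infected cells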; details: P. falciparum Indochina infected erythrocytes, osmotic lysis OD700; higher = more signal, called active from +8 up or from −8 down
[5] = osmotic lysis modulators in infected erythrocytes, primary screen, PSAC antagonist project, cell-based, P. falciparum Indochina, OD700, 3 h (AID 1156); details: higher = more signal, called active from +8 up or from −8 down
[6] = PSAC antagonists in infected red cells, primary screen, cell-based, P. falciparum Indochina, OD700, 18 h (AID 1157); details: P. falciparum Indochina infected erythrocytes, osmotic lysis OD700, 18 h; higher = more signal, called active from +8 up or from −8 down
[7] = modulators of S6 phosphorylation in cells, primary screen, cell-based, A549, cytoblot, luminescence, serum-stimulated (AID 1158); details: A549 phospho-S6 cytoblot, 5 h, higher = more signal;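 also: serum-stimulated A549 lung adenocarcinoma cells; signal is phosphorylated S6 detected by cytoblot immunostaining with HRP secondary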
[8] = molecular target: NADPH oxidase 2 (Homo sapiens) (UniProt P04839); experiment: NOX2-dependent H2O2 signal modulators, primary screen, NOX inhibitor project, cell-based, HEK293-NOX2, PMA-stimulated, Amplex Red fluorescence (AID 1159); details: 45 min, higher = more signal, called active from +8 up or from −8 down; also: test concentration not given here
[9] = molecular target: NADPH oxidase 4 (Homo sapiens) (UniProt Q9NPH5); experiment: NOX4-dependent H2O2 signal modulators, primary screen, NOX inhibitor project, cell-based, HEK293-NOX4, tetracycline-induced, Amplex Red fluorescence (AID 1160); details: 45 min, higher = more signal, called active from +8 up or from −8 down
[10] = molecular target: NADPH oxidase 5 (Homo sapiens) (UniProt Q96PH1); experiment: NOX5-dependent H2O2 signal modulators, primary screen, NOX inhibitor project, cell-based, HEK293-NOX5, Amplex Red fluorescence (AID 1161); details: HEK293-NOX5, ionomycin, 45 min, higher = more signal
NADPH oxidase 5 (Homo sapiens), sequence (Q96PH1 whole entry, looked up): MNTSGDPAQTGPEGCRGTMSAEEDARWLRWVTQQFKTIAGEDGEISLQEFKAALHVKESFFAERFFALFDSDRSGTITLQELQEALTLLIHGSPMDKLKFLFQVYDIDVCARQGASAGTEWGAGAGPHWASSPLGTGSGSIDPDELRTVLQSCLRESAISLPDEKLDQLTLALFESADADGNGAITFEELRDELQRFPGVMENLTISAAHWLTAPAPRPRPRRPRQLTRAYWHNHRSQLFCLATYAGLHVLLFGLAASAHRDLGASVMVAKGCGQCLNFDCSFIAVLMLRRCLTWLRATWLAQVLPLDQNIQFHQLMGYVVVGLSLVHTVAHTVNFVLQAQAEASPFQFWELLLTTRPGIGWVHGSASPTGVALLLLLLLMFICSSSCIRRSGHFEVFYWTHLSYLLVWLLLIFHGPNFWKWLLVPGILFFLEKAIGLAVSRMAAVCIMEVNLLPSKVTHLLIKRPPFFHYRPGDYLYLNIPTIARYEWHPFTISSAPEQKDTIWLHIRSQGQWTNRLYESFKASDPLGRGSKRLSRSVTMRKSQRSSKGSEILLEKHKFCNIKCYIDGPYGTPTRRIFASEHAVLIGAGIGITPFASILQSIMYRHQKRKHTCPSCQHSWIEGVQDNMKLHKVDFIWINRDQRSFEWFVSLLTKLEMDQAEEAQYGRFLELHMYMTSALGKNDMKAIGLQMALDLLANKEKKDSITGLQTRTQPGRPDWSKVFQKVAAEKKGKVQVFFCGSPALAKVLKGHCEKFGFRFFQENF

NADPH oxidase 4 (Homo sapiens), sequence (Q9NPH5 whole entry, looked up): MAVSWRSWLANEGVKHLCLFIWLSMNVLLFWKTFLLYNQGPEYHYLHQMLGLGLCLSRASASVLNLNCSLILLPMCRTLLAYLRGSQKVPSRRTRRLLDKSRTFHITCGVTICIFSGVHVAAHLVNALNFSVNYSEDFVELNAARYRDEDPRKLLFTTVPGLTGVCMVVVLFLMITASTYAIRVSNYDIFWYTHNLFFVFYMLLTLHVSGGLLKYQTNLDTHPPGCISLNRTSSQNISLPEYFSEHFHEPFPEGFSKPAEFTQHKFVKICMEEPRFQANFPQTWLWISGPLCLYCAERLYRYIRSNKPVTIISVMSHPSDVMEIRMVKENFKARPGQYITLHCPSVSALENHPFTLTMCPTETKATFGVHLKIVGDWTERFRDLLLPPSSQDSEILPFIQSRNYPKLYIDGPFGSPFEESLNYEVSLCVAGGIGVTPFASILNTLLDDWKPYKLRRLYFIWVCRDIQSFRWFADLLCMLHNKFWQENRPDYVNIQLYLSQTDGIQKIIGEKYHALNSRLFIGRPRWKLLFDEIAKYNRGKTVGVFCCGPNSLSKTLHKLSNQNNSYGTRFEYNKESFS
NADPH oxidase 2 (Homo sapiens), sequence (P04839 whole entry, looked up): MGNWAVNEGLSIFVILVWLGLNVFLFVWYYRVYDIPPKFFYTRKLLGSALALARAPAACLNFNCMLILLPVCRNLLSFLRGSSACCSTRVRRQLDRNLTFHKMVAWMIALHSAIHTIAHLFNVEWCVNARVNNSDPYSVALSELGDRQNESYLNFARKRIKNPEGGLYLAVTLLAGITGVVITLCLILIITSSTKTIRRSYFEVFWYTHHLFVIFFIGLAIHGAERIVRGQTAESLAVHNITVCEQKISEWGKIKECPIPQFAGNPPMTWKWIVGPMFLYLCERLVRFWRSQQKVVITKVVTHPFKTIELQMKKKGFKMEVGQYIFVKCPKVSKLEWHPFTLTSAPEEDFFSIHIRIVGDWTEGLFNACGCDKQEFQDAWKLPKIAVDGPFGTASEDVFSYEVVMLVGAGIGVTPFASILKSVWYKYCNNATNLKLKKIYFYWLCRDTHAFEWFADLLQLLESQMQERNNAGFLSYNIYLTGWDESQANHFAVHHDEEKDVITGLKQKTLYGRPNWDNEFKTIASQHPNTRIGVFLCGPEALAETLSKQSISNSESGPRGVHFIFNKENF

Structure (SMILES)	z-score [1]	composite z-score [2]	z-score [3]	z-score [4]	z-score [5]	z-score [6]	z-score [7]	z-score [8]	z-score [9]	z-score [10]
COc1ccc(CCN2C(=O)[C@@]3(Cc4ccccc42)c2ccccc2C(=O)N(Cc2ccccc2OC)[C@H]3c2ccc(CO)cc2)cc1	2.06 (inactive)	0.595	1.96 (inactive)	-0.373 (inactive)	-0.217 (inactive)	-1.29 (inactive)	3.17	0.348 (inactive)	-0.797 (inactive)	0.327
O=C1C2C=CC(C(O)c3ccc(Br)cc3)N(Nc3ccccc3F)C2C(=O)N1c1ccccc1 (stereo not given)	0.894 (inactive)	-0.192	3.67 (inactive)	-0.0291 (inactive)	-0.834 (inactive)	-1.01 (inactive)	0.79	-1.35 (inactive)	-2.56 (inactive)	-0.774
O=c1n(-c2ccccc2)c(=O)n2n1CC(COc1ccccc1)=C([C@H](O)CCc1ccccc1)[C@@H]2CO	2.63 (inactive)	-0.315	16.8 (active)	0.497 (inactive)	0.076 (inactive)	-1.51 (inactive)	1.02	-0.878 (inactive)	-0.265 (inactive)	-0.682
CN(C)CCCNC(=O)[C@@]1(C)c2ccccc2C(=O)N(Cc2ccccc2)[C@H]1c1ccc(CO)cc1	-0.074 (inactive)	-0.146	2.17 (inactive)	0.426 (inactive)	1.32 (inactive)	0.377 (inactive)	-0.142	0.42 (inactive)	-1.25 (inactive)	0.6
C=CCC(OC(C)=O)[C@@H]1[C@@H](N(Cc2cccc3ccccc23)C(=O)Cc2ccc(F)cc2)c2cc(OCCCO)ccc2N1C(=O)c1ccc2ccccc2n1 (stereo not given in full)	0.518 (inactive)	0.0477	1.05 (inactive)	0.167 (inactive)	-0.315 (inactive)	0.0897 (inactive)	0.103	-0.126 (inactive)	0.619 (inactive)	1.94
CCCCCCCCCCC(O)C1C=CC2C(=O)N(C)C(=O)C2N1NC(=O)OC(C)(C)C (stereo not given)	-3.07 (inactive)	-0.239	8.95 (active)	2.45 (inactive)	-1.28 (inactive)	1.81 (inactive)	-1.36	-0.67 (inactive)	-7.78 (inactive)	-3.78
CCOC(=O)C[C@H]1[C@H](OC(=O)c2ccccc2-c2ccccc2)[C@@H](NC(=O)c2ccc(-c3ccccc3)cc2)c2cc(OCCCO)ccc2N1C(=O)c1ccc2ccccc2n1	-0.485 (inactive)	-0.28	2.14 (inactive)	-0.0352 (inactive)	-0.708 (inactive)	0.232 (inactive)	-0.0653	0.724 (inactive)	0.964 (inactive)	1.24
COCCOC(=O)N1C(=O)[C@@]2(c3cc(C#CCCO)ccc31)[C@H](C(=O)Nc1nc3ccccc3s1)[C@H]1C(=O)O[C@H](c3ccccc3)[C@H](c3ccccc3)N1[C@@H]2c1ccccc1OCCO	-0.348 (inactive)	1.28	5.19 (inactive)	1.86 (inactive)	0.286 (inactive)	1.36 (inactive)	-0.331	1.89 (inactive)	-0.9 (inactive)	0.501
O=C(NCC(F)(F)F)[C@@H]1c2ccccc2C(=O)N(Cc2ccc(OC(F)(F)F)cc2)[C@H]1c1ccc(CO)cc1	0.484 (inactive)	-0.252	0.926 (inactive)	-0.137 (inactive)	1.44 (inactive)	0.376 (inactive)	-0.323	-0.759 (inactive)	-0.889 (inactive)	-0.263
COc1ccc([Si](C)(C)[C@@H]2[C@@H](CCO)O[C@]3(C(=O)N(Cc4ccc(N5CCCCC5=O)cc4)c4ccccc43)[C@H]2C)cc1	0.968 (inactive)	0.145	26 (active)	21.8 (active)	0.892 (inactive)	2.63 (inactive)	0.703	0.381 (inactive)	0.706 (inactive)	2.1
CCCCC(=C=CC[C@@H](O)c1ccccc1OCCO)C[C@@H](O)COCc1ccccc1	1.47 (inactive)	0.117	17.5 (active)	1.74 (inactive)	-0.255 (inactive)	-0.385 (inactive)	1.51	-0.123 (inactive)	-0.101 (inactive)	-2.04
C[C@@H]1ON(c2ccc(C(=O)OC(C)(C)C)cc2)[C@H](c2ccc(O)cc2)[C@H]1C(=O)N1C(=O)OC[C@H]1Cc1ccccc1	-0.476 (inactive)	0.119	3.71 (inactive)	0.709 (inactive)	-0.348 (inactive)	0.87 (inactive)	0.363	-0.394 (inactive)	-0.43 (inactive)	-0.209
CC(C)[Si](C#C[Si](C(C)C)(C(C)C)C(C)C)(O[C@H](C)c1cn([C@H](CO)Cc2ccccc2)nn1)C(C)C	2.09 (inactive)	-0.212	0.532 (inactive)	0.655 (inactive)	-0.116 (inactive)	0.359 (inactive)	0.479	-1.96 (inactive)	0.188 (inactive)	0.0884
O=C1O[C@H](c2ccccc2)[C@H](c2ccccc2)N2[C@H]1[C@@H](C(=O)Nc1nc3ccccc3s1)[C@]1(C(=O)Nc3ccc(C#CC4(O)CCCCCC4)cc31)[C@H]2c1ccccc1OCCO	-0.569 (inactive)	0.966	2.83 (inactive)	3.35 (inactive)	0.602 (inactive)	1.56 (inactive)	0.164	1.29 (inactive)	0.578 (inactive)	1.5
C=C(COC)/C(=C/C[C@H](OC(=O)c1ccncc1)c1ccccc1OCCO)c1cnc2ccccc2c1	0.657 (inactive)	0.401	13 (active)	1.86 (inactive)	1.31 (inactive)	0.553 (inactive)	0.513	-1.85 (inactive)	-0.502 (inactive)	-0.71
O=C(NCCCCCNC(=O)/C(Cc1ccccc1)=N/O)OCc1ccccc1	2 (inactive)	-0.696	11 (active)	-0.43 (inactive)	0.003 (inactive)	-2.25 (inactive)	1.19	0.53 (inactive)	0.0195 (inactive)	-1.35
Cc1cc(C)c(C(O)C2C=CC3C(=O)N(c4ccccc4)C(=O)C3N2Nc2ccc(C(C)C)cc2)c(C)c1 (stereo not given)	-1.53 (inactive)	0.51	1.02 (inactive)	1.14 (inactive)	0.858 (inactive)	1.05 (inactive)	-0.484	-1.82 (inactive)	-3.87 (inactive)	-7.33
N#Cc1ccc(C(O)C2C=CC3C(=O)N(c4ccccc4)C(=O)C3N2Nc2ccccc2)cc1 (stereo not given)	0.128 (inactive)	0.135	5.39 (inactive)	-0.173 (inactive)	1.18 (inactive)	-0.889 (inactive)	1.64	-2.73 (inactive)	-4.19 (inactive)	-3.02
C=CCNC(=O)[C@@H]1[C@H]2C(=O)O[C@H](c3ccccc3)[C@H](c3ccccc3)N2[C@H](c2ccc(O)cc2)[C@@]12C(=O)N(C(=O)OCCOC)c1ccc(C#CC3(O)CCCCCC3)cc12	2.23 (inactive)	-0.639	0.776 (inactive)	-0.353 (inactive)	0.469 (inactive)	0.682 (inactive)	0.305	-0.00516 (inactive)	0.395 (inactive)	0.849
NCCCCCNC(=O)[C@@H]1C[C@@H]2C(=O)NCC(=O)N2[C@@H]1c1cccc(OCCO)c1	1.81 (inactive)	0.165	2.11 (inactive)	0.282 (inactive)	-0.874 (inactive)	0.154 (inactive)	0.121	1.44 (inactive)	-0.373 (inactive)	2.89
NCCCCCCNC(=O)[C@@H]1C[C@@H]2C(=O)N[C@@H](CCCCN)C(=O)N2[C@@H]1c1cccc(OCCO)c1	0.68 (inactive)	0.784	3.51 (inactive)	0.289 (inactive)	-0.147 (inactive)	0.472 (inactive)	-0.447	0.937 (inactive)	1.02 (inactive)	1.01
COc1cc(OC)c(C(O)C2C=CC3C(=O)N(C)C(=O)C3N2NC(=O)OC(C)(C)C)cc1Br (stereo not given)	-0.36 (inactive)	0.524	1.24 (inactive)	1.18 (inactive)	-0.285 (inactive)	1.07 (inactive)	-0.92	0.224 (inactive)	-3.59 (inactive)	0.576
C=CCC(OC(C)=O)[C@@H]1[C@@H](N(Cc2cc3ccccc3o2)C(=O)c2ccc(-c3ccccc3)cc2)c2cc(OCCCO)ccc2N1C(=O)c1ccc2ccccc2c1 (stereo not given in full)	-0.966 (inactive)	0.187	0.923 (inactive)	0.354 (inactive)	0.216 (inactive)	0.161 (inactive)	-0.109	-1.08 (inactive)	-0.72 (inactive)	0.869
